Results taken from PubChem BioAssay AID588689 (Southern Research Specialized Biocontainment Screening …, 2011).
Among all 340,000 compounds or so, about 1,000 (0.29%) were called active. Rule as the data show it: inconclusive = inhibition above about 29% without an active follow-up result; inactive = below that. A selection follows. Entries with a potency or affinity are not part of this list.

Molecular target: Genome polyprotein (Dengue virus type 2 (strain 16681-PDK53)) (UniProt P29991)
Assay: Dengue-2 NS5 methyltransferase inhibitors, primary screen, biochemical, confirmation dose response (AID 588689)
Conditions: Dengue-2 NS5 methyltransferase capping enzyme assay, at 25 µM, stronger effect = higher value
[1] = measured here: pilot screen replicate inhibition

Row | Structure (SMILES) | inhibition | inhibition [1]
1 | O=C(NCN1CCN(c2ccccn2)CC1)c1cnccn1 | -4.12% (inactive) | –
2 | O=C(Nc1cccc([N+](=O)[O-])c1)c1cc(S(=O)(=O)Nc2ccccn2)ccc1Cl | 0.65% (inactive) | –
3 | O=C(COC(=O)CSc1ccc([N+](=O)[O-])cc1)NCC1CCCO1 (stereo not drawn) | 5.91% (inactive) | –
4 | Cc1ccc2c(c1)c1ccc3c(c1n2C)C(=O)C=CC3=O | 47.6% (inactive) | –
5 | COc1ccc2c(c1)c1ccc3c(c1n2C)C(=O)C=CC3=O | 5.87% (inactive) | –
6 | Cc1ccc(C)c2c1c1ccccc1n2C | 0.78% (inactive) | –
7 | Cc1cc(=O)n(C)c2ccccc12 | -7.77% (inactive) | –
8 | CCC(C)NC(=O)CCSCCC(=O)NC(C)CC (stereo not drawn) | -4.42% (inactive) | –
9 | CCCC(C)C(=O)Nc1ccc(S(N)(=O)=O)cc1 (stereo not drawn) | -3.64% (inactive) | –
10 | CCOC(=O)C1CCCN(S(=O)(=O)NC[C@H]2O[C@@H](n3cnc4c(N)ncnc43)[C@H](O)[C@@H]2O)C1 (stereo partly drawn) | -8.6% (inactive) | -4.29%
11 | Fc1cnc(N2CCc3ccccc32)nc1N1CCc2ccccc21 | -0.68% (inactive) | –
12 | O=C1C(=Cc2ccco2)C(=O)c2ccccc21 | -4.01% (inactive) | –
13 | Cc1ccc(C=C2C(=O)c3ccccc3C2=O)o1 | 1.92% (inactive) | –
14 | Cc1cc(C(=O)O)ccc1-n1c(C)cc(C=C2C(=O)c3ccccc3C2=O)c1C | -19.9% (inactive) | –
15 | O=C(O)c1ccc2c(c1)C(=O)N(N1C(=O)c3ccccc3C1=O)C2=O | 5.13% (inactive) | –
16 | O=C(O)c1ccc2c(c1)C(=O)N(Cc1ccco1)C2=O | 5.56% (inactive) | –
17 | Cc1ccc(C(=O)O)cc1-c1ccc(C=C2C(=O)c3ccccc3C2=O)o1 | -0.73% (inactive) | –
18 | COc1cc(COC(=O)c2cnc(C)cn2)c(OC)cc1Br | 7.48% (inactive) | –
19 | Cc1cc(Br)ccc1SCC(=O)OCC(=O)NCc1ccco1 | 13.5% (inactive) | –
20 | COC(=O)CCC(=O)COc1ccccc1C#N | -1.61% (inactive) | –
21 | O=S(=O)(O)c1cc(O)c(N=Nc2ccc(O)cc2O)c2ccccc12 | 22.4% (inactive) | –
22 | Oc1ccc(N=Nc2ccc(Br)cc2)c(O)c1 | 7.83% (inactive) | –
23 | CCOC(=O)CSc1nc2c(sc(=S)n2-c2ccc(OCC)cc2)c(=O)[nH]1 | 0% (inactive) | –

Row | Structure (SMILES) | inhibition | inhibition [1]
24 | CCOc1ccc(-n2c(=S)sc3c(=O)n(-c4ccccc4)c(SCC(=O)O)nc32)cc1 | -5.28% (inactive) | –
25 | CC(C)N1C(=O)C(=O)N(CC(=O)N2c3ccccc3NC(=O)CC2C)C1=O (stereo not drawn) | 4.36% (inactive) | –
26 | COCC(C)NC(=O)c1cc(-c2ccccc2OC)on1 (stereo not drawn) | -5.61% (inactive) | –
27 | CCOC(=O)C1=CN2CCCC[C@@H]2CC1=O | -4.81% (inactive) | –
28 | CCOC(=O)C1=CN2CCC[C@H]2CC1=O | -9.17% (inactive) | –
29 | Cc1ccc(S(=O)(=O)NCCC(=O)N2CCC(Cc3ccccc3)CC2)cc1 | -2.89% (inactive) | –
30 | CCN(CC(=O)Nc1ccccc1C(F)(F)F)C(=O)c1ccc2c(c1)NC(=O)C(C)S2 (stereo not drawn) | -4.95% (inactive) | –
31 | NC(=O)C1CCN(C(=O)c2ccc3c(=O)n(Cc4ccco4)c(SCc4ccc([N+](=O)[O-])cc4)nc3c2)CC1 | 12.3% (inactive) | –
32 | CC1(NC(=O)N2CCOCC2)CCS(=O)(=O)C1 (stereo not drawn) | 0% (inactive) | –
33 | CC1(C)CC(=O)C(C(C2=C(O)CC(C)(C)CC2=O)c2ccc(Cl)c([N+](=O)[O-])c2)C(=O)C1 (stereo not drawn) | -1.46% (inactive) | –
34 | CC1(C)CC(=O)C(C(C2=C(O)CC(C)(C)CC2=O)c2ccc([N+](=O)[O-])cc2)C(=O)C1 (stereo not drawn) | 1.82% (inactive) | –
35 | COc1cc(C(=O)NCC(=O)N2CCN(S(=O)(=O)c3ccccc3C(F)(F)F)CC2)cc(OC)c1OC | -3.36% (inactive) | –
36 | C=CSc1sc(Cl)c(N2CCOCC2)c1[N+](=O)[O-] | 0% (inactive) | –
37 | O=c1sc2ccccc2c(N2CCOCC2)c1[N+](=O)[O-] | -3.49% (inactive) | –
38 | NN1C(=O)/C(=C2/Sc3ccccc3N2CCCS(=O)(=O)O)SC1=S | -12.9% (inactive) | –
39 | COCCN1C(=O)/C(=C2/C(=O)N(CC(=O)Nc3ccccc3Cl)c3ccccc32)SC1=S | 6.48% (inactive) | –
40 | CN1C(=O)/C(=C2\SC(=S)N(CCCCCC(=O)O)C2=O)c2ccccc21 | -1.55% (inactive) | –
41 | O=C(O)CCN1C(=O)C(=C2CCCCCC2)SC1=S | 10.4% (inactive) | –
42 | CC1CN(C2=NC(=O)/C(=C3/C(=O)N(Cc4ccc(F)cc4)c4ccccc43)S2)CC(C)O1 (stereo not drawn) | -3.91% (inactive) | –
43 | O=C(O)CCN1C(=O)/C(=C2\C(=O)N(Cc3ccccc3Cl)c3ccccc32)SC1=S | 22.2% (inactive) | –
44 | CC(C)NC(=O)COC(=O)c1ccccc1Oc1ccccc1 | -2.2% (inactive) | –
45 | CCOC(=O)C1=C(C)N=c2s/c(=C\c3ccc(OCC(=O)O)c(OC)c3)c(=O)n2C1c1ccc(OC)cc1 (stereo not drawn) | -8.46% (inactive) | –
46 | CCOC(=O)C1=C(C)N=c2s/c(=C3/C(=O)Nc4ccccc43)c(=O)n2C1c1ccc(C)cc1 (stereo not drawn) | 22.8% (inactive) | –

Row | Structure (SMILES) | inhibition | inhibition [1]
47 | O=C1CCC/C(=N\NC(=O)COc2ccc(Cl)cc2)C1 | 3.18% (inactive) | –
48 | O=C(NN=C1CCCC1)c1ccc(Cl)cc1 | -2.6% (inactive) | –
49 | O=C(CSc1nccc(=O)[nH]1)Nc1ccc(S(=O)(=O)N2CCOCC2)cc1 | 0% (inactive) | –
50 | Cc1ccc(CNC(=O)CCn2ccc3cc(S(=O)(=O)N4CCCC4)ccc32)cc1 | -4.92% (inactive) | –
51 | Cc1onc(-c2ccccc2)c1C(=O)OCC(=O)Nc1ccccc1 | 8.65% (inactive) | –
52 | O=C1C=C(Nc2ccccc2)C(=O)c2ccccc21 | -2.9% (inactive) | –
53 | O=C(Nc1ccccc1Cl)c1ccccc1 | 1.49% (inactive) | –
54 | CC(=O)Nc1ccc(NC2=CC(=O)c3ccccc3C2=O)cc1 | -5.82% (inactive) | –
55 | O=C(NC1=C(Nc2ccc(Cl)cc2)C(=O)c2ccccc2C1=O)c1ccccc1 | -1.83% (inactive) | –
56 | O=C(Nc1cccc(Cl)c1)C1C2C=CC3(O2)C1C(=O)N(CCCN1CCCCC1)C3C(=O)NC1CCCCC1 (stereo not drawn) | -16% (inactive) | –
57 | Cc1ccc(OCCCc2c(C)n[nH]c2C)cc1 | -5.36% (inactive) | –
58 | CCCC1CC(CSc2ncn[nH]2)OC1=O (stereo not drawn) | -12.3% (inactive) | –
59 | Cc1ccc(S(=O)(=O)N(CC(=O)N2CCOCC2)c2ccc(Br)cc2)cc1 | -8.01% (inactive) | –
60 | Cc1ccc2ccc(S(=O)(=O)NCc3ccccn3)cc2c1 | -1.67% (inactive) | –
61 | COc1cccc(CNC(=O)c2ccc(CS(=O)Cc3ccc(C)cc3)o2)c1 (stereo not drawn) | -4.44% (inactive) | –
62 | O=C(Nc1ccc(S(=O)(=O)NCc2ccco2)cc1)c1cccc(F)c1 | -4.85% (inactive) | –
63 | COc1ccc(C2CC(c3ccccc3)=NN2c2ccc(C(N)=O)cc2)cc1 (stereo not drawn) | -4.66% (inactive) | –
64 | COc1ccc(C2CC(c3ccccc3)=NN2c2ccc(N)cc2)cc1 (stereo not drawn) | -12.8% (inactive) | –
65 | N#C/C(=C\c1cccc(Oc2ccc(C(F)(F)F)cc2[N+](=O)[O-])c1)c1nc2ccccc2[nH]1 | -4.47% (inactive) | –
66 | CCN(CC)C(=O)c1ccc(NS(=O)(=O)c2ccc(/C=C/C(=O)O)cc2)cc1 | 2.19% (inactive) | –
67 | CC1=C/C(=C(\c2ccc(O)c(C)c2)c2ccccc2S(=O)(=O)O)C=CC1=O | 0.65% (inactive) | 3.04%
68 | Cc1cc(C(=O)CS(=O)(=O)c2ccccc2)cc(C)c1O | -11.8% (inactive) | –
69 | CC1=C/C(=C(/c2ccc(O)c(C)c2)c2ccccc2S(=O)(=O)O)C=CC1=O | -1.1% (inactive) | –

Row | Structure (SMILES) | inhibition | inhibition [1]
70 | CC1=CC(=O)C=C/C1=C(/c1ccc(O)cc1C)c1ccccc1S(=O)(=O)O | -1.47% (inactive) | –
71 | O=C(NC(=O)c1ccccc1)OCCN1C(=O)c2ccccc2C1=O | -5.92% (inactive) | –
72 | Cc1cc(S(=O)(=O)N2CCOCC2)ccc1OCC(=O)Nc1ccccc1C(F)(F)F | -3.32% (inactive) | –
73 | OCCNc1c2ccccc2nc2ccccc12 | -2.34% (inactive) | –
74 | OCCNc1nc2ccccc2nc1NCCO | 15.3% (inactive) | –
75 | CC#CCCc1nc2ccccc2c(=O)n1N | -9.73% (inactive) | –
76 | COCCCNC(=O)CCc1nc(-c2ccccc2Cl)no1 | -2.35% (inactive) | –
77 | O=C(O)COc1ccc(/C=N/NC(=O)c2cn(-c3ccccc3)nc2-c2ccccc2)cc1 | 5.65% (inactive) | –
78 | CC(C)N1C(=O)CCN(C=O)c2ccccc21 | -9.31% (inactive) | –
79 | CCOc1ccc(C2C(C(=O)c3ccc(C)o3)=C(O)C(=O)N2c2nc(C)c(C(=O)OC)s2)cc1 (stereo not drawn) | 10.7% (inactive) | –
80 | COC(=O)c1sc(N2C(=O)C(O)=C(C(=O)c3ccc(C)o3)C2c2ccc(F)cc2)nc1C (stereo not drawn) | -6.35% (inactive) | –
81 | CCOC(=O)c1sc(N2C(=O)C(O)=C(C(=O)c3ccco3)C2c2cccc([N+](=O)[O-])c2)nc1C (stereo not drawn) | -0.32% (inactive) | –
82 | CCOC(=O)c1sc(N2C(=O)C(O)=C(C(=O)c3ccco3)C2c2ccco2)nc1C (stereo not drawn) | -2.93% (inactive) | –
83 | COc1ccc(CC(=O)Nc2sc3c(c2C(N)=O)CCCC3)cc1 | -5.87% (inactive) | –
84 | CCC(C)(C)NC(=O)Cn1c(-c2ccccc2)cc(C(C)=O)c1C | 1.78% (inactive) | –
85 | O=C(CCN1N=C(c2ccccc2)CCC1=O)NCC1CCCO1 (stereo not drawn) | 6.81% (inactive) | –
86 | CSc1nnc(-c2ccccc2N=Cc2c(C)[nH]n(-c3ccccc3)c2=O)c(=O)[nH]1 | 11.5% (inactive) | –
87 | Cc1nn(-c2ccc3ccccc3c2)c(=O)c2ccccc12 | -4.49% (inactive) | –
88 | Cc1ccc2nc(N3C(=O)C(O)=C(C(=O)c4ccco4)C3c3ccc(O)cc3)sc2c1 (stereo not drawn) | 3.66% (inactive) | –
89 | Cc1cc(C)c2nc(N3C(=O)C(O)=C(C(=O)c4ccco4)C3c3ccco3)sc2c1 (stereo not drawn) | 1.47% (inactive) | –
90 | Cc1ccc2nc(N3C(=O)C(O)=C(C(=O)c4ccc(C)o4)C3c3cccc(O)c3)sc2c1 (stereo not drawn) | 0.73% (inactive) | –
91 | Cc1ccc2nc(N3C(=O)C(O)=C(C(=O)c4ccco4)C3c3ccc(C)o3)sc2c1 (stereo not drawn) | -8.15% (inactive) | –
